Screens: PubChem BioAssay, Broad Institute
Compounds with a hit are over-represented: about 2.7% of the library has one in this group of screens.
EWS-Fli inh: inhibitors of EWS/Fli oncoprotein transcriptional activity | inhibition, % at 12.6 µM | AID 651661 | 0.67% of 350,000 active | A673 NR0B1-luciferase reporter, viability-normalised;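 active = mean inhibition of at least 50% after viability correction, with every replicate also passing that limit; inconclusive = mean reaches 50% but only one of two replicates passes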;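 note: firefly luciferase signal divided by Alamar Blue viability fluorescence both relative to DMSO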
HIV Env fusion: inhibitors of HIV Env-mediated cell fusion; HeLa-JRFL Env/CEM21 cell fusion, luciferase; inhibition, % at 12.3 µM; 1.1% of 360,000 active;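 active = mean replicate inhibition score of at least 50 and every replicate individually at or above 50; inconclusive = only one of the two criteria met; inactive = mean below 50 and not all replicates reaching 50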;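 note: 0% = plate neutral controls and 100% = maraviroc near 300 nM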
PAX8 inh HTS: PAX8 transcriptional activity inhibition | inhibition, % at 12.6 µM | RMG-I TPO-luciferase reporter, SteadyGlo, 24 h | AID 652154 | 1.2% of 360,000 active;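 active = mean replicate inhibition at least 60% with every replicate also reaching 60%; inconclusive = only one of the two criteria is met; inactive = mean below 60% and not all replicates reaching 60%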;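 note: luciferase light reporting Pax8 driven TPO promoter activity; plate controls were median of neutral control wells for no effect and mitoxantrone controls for full effect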
F508del corr: correctors of CFTR F508del function in bronchial epithelial cells. 0.36% of 350,000 active. AID 720511. CFBE cells, YFP halide quenching; stimulated with forskolin plus potentiator P3; % fluorescence drop versus neutral controls. activity (quench increase), % at 7.58 µM;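 active = mean added fluorescence quench of at least 8% versus neutral control, with both replicates also reaching 8%; inconclusive = only one of the mean or replicate conditions met; inactive = mean below 8% and not both replicates reaching 8%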;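 note: cells transiently co-express mutant CFTR-F508del with the halide-sensitive YFP; corrector assay measuring rescue of mutant channel to the surface after 24 h compound exposure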
GSIS activator: primary screen for activators of insulin secretion dependent on glucose, INS-1E cells, GLuc reporter luminescence; 0.61% of 370,000 active; INS-1E GLuc reporter insulin secretion, 2-3 h; activation, % at 16.6 µM;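 active = lowest replicate activation of at least 40%, so every replicate reaches that level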;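 note: 0% = median of neutral control wells and 100% = median of IBMX positive control wells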
PGC1a acetyl inh: lowers PGC1a acetylation signal in U2OS cells; inhibition, % at 15.6 µM; AID 651687; 0.17% of 350,000 active; AlphaScreen anti-acetyl-lysine; with virally co-expressed GCN5 acetyltransferase;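 active = every replicate shows inhibition of at least 40%; inconclusive = mean inhibition at least 40% but some replicate below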;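 note: 0% = neutral control wells and 100% = positive control wells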
Numbers without * were called inactive; ? = inconclusive; . = not tested or not shown; [ ] = dose if it differs, or a comment.

SMILES	EWS-Fli inh	HIV Env fusion	PAX8 inh HTS	F508del corr	GSIS activator	PGC1a acetyl inh
O=C(c1ccccc1F)N1CC[C@@H]2[C@H](CO)Nc3ccc(Br)cc3[C@@H]21	44	.	9	12*	-6	4
Cc1cc(C)nc(NC(N)=NCCc2ccccc2)n1	4	-118	51	3	.	0
Cc1ccc(-n2nc3c(N4CCC(C(=O)NCc5ccccc5C)CC4)nnc(C)c3c2C)cc1	.	.	.	.	.	-4
CN(Cc1ccccc1)c1ncnc(N)c1[N+](=O)[O-]	-7	?	-19	-2	44*	34
CO[C@H]1CN(C)C(=O)c2ccc(NC(=O)Nc3cccc(F)c3)cc2OC[C@@H](C)N(C(C)=O)C[C@H]1C	-2	65*[16.7 µM]	.	0	-8	15
CC1CCN(C(=O)c2ccc(S(=O)(=O)N3CCCCCC3)cc2)CC1	-1	2	-7	-3	-5	13
C[C@@H]1CN([C@H](C)CO)S(=O)(=O)c2ccc(C3=CCCCC3)cc2O[C@H]1CN(C)C(=O)Nc1ccc2c(c1)OCO2	7	.	0	0	-9	-7
COc1ccccc1S(=O)(=O)N1CC[C@@H]2[C@@H](CO)N(C)c3ccc(-c4ccccc4)cc3[C@@H]21	-5	.	?	0	-6	4
CC(C)NC(=O)N[C@@H]1C=C[C@H](CC(=O)N2CCCCC2)O[C@H]1CO	2	9[16.7 µM]	-7	3	-4	10
CC(C)NC(=O)Nc1ccc2c(c1)C(=O)N([C@H](C)CO)C[C@H](C)[C@H](CN(C)C(=O)Nc1ccc(C(F)(F)F)cc1)OCCCC[C@H](C)O2	10	-23[16.7 µM]	42	1	-10	-12
COc1cccc(N2CCN(C(=O)c3cn(Cc4ccccc4)nc3-c3cccnc3)CC2)c1	57*	18	52	15*	-51	10
O=C(COC(=O)c1cc([N+](=O)[O-])ccc1N1CCOCC1)Nc1ccc(Cl)cc1	9	0	18	0	-9	0
CCCc1c(-c2cccc(F)c2)ncn1CCc1ccccc1OC	24	13	9	-1	-4	.
CNC(=O)NC(=S)NC(=O)c1ccccc1Cl	-1	4	-4	2	8	-9
CCCn1c2ccccc2c2cn[nH]c(=O)c21	-11	3	-2	-2	47*	-3
C[C@@H]1CN([C@@H](C)CO)C(=O)Cc2cc(NC(=O)Cn3cnnn3)ccc2O[C@@H]1CN(C)Cc1ccc(C(F)(F)F)cc1	-2	-18[16.7 µM]	15	2	-7	1
Cc1ccc(-c2ccc3c(c2)O[C@@H](CN(C)C(=O)C2CCCCC2)[C@H](C)CN([C@H](C)CO)S3(=O)=O)cc1	38	60*[16.7 µM]	.	4	-15	?
COc1cc(C)c(C)cc1S(=O)(=O)N1CCCCC1c1cccnc1 (stereo unspecified)	.	.	.	.	57*	6
COc1ccc(OC)c(NC(=O)C2(C)CCN2Cc2cccc(OC)c2F)c1 (stereo unspecified)	6	26	9	-3	-2	-12
C[C@H](CO)N1C[C@H](C)[C@H](CN(C)Cc2ccc(C(F)(F)F)cc2)OCCCC[C@H](C)Oc2ccc(NS(C)(=O)=O)cc2C1=O	9	39[16.7 µM]	-11	0	-9	-3
C[C@@H]1CN([C@@H](C)CO)C(=O)c2cc(-c3ccc(C#N)cc3)cnc2O[C@H]1CN(C)CC1CCCC1	10	12[16.7 µM]	8	-3	-10	-6
Cc1cc(C(=O)CCl)c(C)n1CCc1ccccc1	75*	-15	32	-2	49	.
Cc1ccc(NC(=O)c2cc(CC(C)C)nc3ccccc23)cc1	21	68*	38	-6	-9	-4
COc1cccc(S(=O)(=O)Nc2ccc3c(c2)[C@H]2C[C@H](CC(=O)NCc4ccc(Cl)cc4)O[C@@H](CO)[C@H]2O3)c1	3	57*[16.7 µM]	31	-1	-26	-13
Cc1cccc(-c2ccc([C@H]3[C@H]4CN(C(=O)NC5CCCCC5)CC(=O)N4[C@H]3CO)cc2)c1	4	.	.	2	-23	1
NC(=O)[C@@H]1CC2(CC(c3cccc(NC(=O)COc4ccc(Cl)cc4)c3)=NO2)CN1C(=O)COc1ccc(Cl)cc1 (stereo partly specified)	8	19	?	0	-3	3
